The campaign covered roughly 5,500 compounds. About 2,000 (36%) were called active. Roughly 18% stayed inconclusive and do not appear here. Cut-off read from the data, not from the text of the source: active = normalized growth mostly below about 0.91 (no sharp cut-off); inconclusive = no clear call, values can overlap the other calls; inactive = mostly above about 0.92. This is one part of the list.
Assay: chemical genetic growth profiling, strain panel (AID 1159580);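 note: tested at 20 µM; growth read once vehicle control cultures reached saturation at 30 °C; 1 = growth at the plate median or of vehicle wells; lower values mean less growth of the strain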
Details: growth OD

Measured: normalized growth

Cc1cc(O)cc(C)c1Cl
active: S. cerevisiae deletion strains, locus YKR001C, strain vps1, stronger effect = lower value 0.846 | S. cerevisiae deletion strains, locus YLL001W, strain dnm1, stronger effect = lower value 0.875 | S. cerevisiae deletion strains, locus YLL026W, stronger effect = lower value 0.915 | S. cerevisiae deletion strains, locus YLR221C, strain rsa3, stronger effect = lower value 0.856 | S. cerevisiae deletion strains, locus YLR262C, strain YPT6 (second series), stronger effect = lower value 0.403 | S. cerevisiae deletion strains, locus YLR320W, strain mms22, stronger effect = lower value 0.815 | S. cerevisiae deletion strains, locus YLR370C, strain arc18, stronger effect = lower value 0.902 | S. cerevisiae deletion strains, locus YMR058W, strain fet3, stronger effect = lower value 0.871 | S. cerevisiae deletion strains, locus YMR231W, strain pep5, stronger effect = lower value 0.754 | S. cerevisiae deletion strains, locus YNL071W, strain lat1, stronger effect = lower value 0.821 | S. cerevisiae deletion strains, locus YNL248C, strain rpa49, stronger effect = lower value 0.835 | S. cerevisiae deletion strains, locus YOR070C, strain gyp1, stronger effect = lower value 0.906 | S. cerevisiae deletion strains, locus YOR106W, strain vam3, stronger effect = lower value 0.817 | S. cerevisiae deletion strains, locus YOR270C, strain vph1, stronger effect = lower value 0.674 | S. cerevisiae deletion strains, locus YPL051W, strain arl3, stronger effect = lower value 0.715 | S. cerevisiae deletion strains, locus YPL078C, strain atp4, stronger effect = lower value 0.838
inactive: S. cerevisiae deletion strains, locus YKL009W, strain mrt4, stronger effect = lower value 0.931 | S. cerevisiae deletion strains, locus YKL068W, stronger effect = lower value 1 | S. cerevisiae deletion strains, locus YKL085W, strain MDH1 (second series), stronger effect = lower value 0.971 | S. cerevisiae deletion strains, locus YKL085W, strain MDH1, stronger effect = lower value 0.971 | S. cerevisiae deletion strains, locus YKL160W, strain elf1, stronger effect = lower value 0.915 | S. cerevisiae deletion strains, locus YKL190W, strain CNB1, stronger effect = lower value 1 | S. cerevisiae deletion strains, locus YKR026C, strain gcn3, stronger effect = lower value 0.952 | S. cerevisiae deletion strains, locus YKR091W, strain srl3, stronger effect = lower value 0.958 | S. cerevisiae deletion strains, locus YLL041C, strain sdh2, stronger effect = lower value 0.957 | S. cerevisiae deletion strains, locus YLR027C, strain aat2, stronger effect = lower value 0.941 | S. cerevisiae deletion strains, locus YLR039C, strain RIC1, stronger effect = lower value 0.765 | S. cerevisiae deletion strains, locus YLR058C, strain SHM2, stronger effect = lower value 1 | S. cerevisiae deletion strains, locus YLR102C, strain apc9, stronger effect = lower value 1 | S. cerevisiae deletion strains, locus YLR113W, strain HOG1, stronger effect = lower value 0.944 | S. cerevisiae deletion strains, locus YLR258W, strain gsy2, stronger effect = lower value 0.924 | S. cerevisiae deletion strains, locus YLR262C, strain YPT6, stronger effect = lower value 0.736 | S. cerevisiae deletion strains, locus YLR268W, strain sec22, stronger effect = lower value 1.01 | S. cerevisiae deletion strains, locus YLR330W, strain CHS5, stronger effect = lower value 0.994 | S. cerevisiae deletion strains, locus YLR342W, strain FKS1 (second series), stronger effect = lower value 0.982 | S. cerevisiae deletion strains, locus YLR342W, strain FKS1, stronger effect = lower value 0.935 | S. cerevisiae deletion strains, locus YLR357W, strain rsc2, stronger effect = lower value 1.1 | S. cerevisiae deletion strains, locus YLR371W, strain rom2, stronger effect = lower value 0.997 | S. cerevisiae deletion strains, locus YLR384C, strain iki3, stronger effect = lower value 0.992 | S. cerevisiae deletion strains, locus YLR418C, strain cdc73, stronger effect = lower value 1 | S. cerevisiae deletion strains, locus YML016C, strain PPZ1, stronger effect = lower value 0.992 | S. cerevisiae deletion strains, locus YML032C, strain rad52, stronger effect = lower value 0.957 | S. cerevisiae deletion strains, locus YML120C, strain ndi1, stronger effect = lower value 0.917 | S. cerevisiae deletion strains, locus YML124C, strain tub3, stronger effect = lower value 0.996 | S. cerevisiae deletion strains, locus YMR078C, strain ctf18, stronger effect = lower value 0.994 | S. cerevisiae deletion strains, locus YMR125W, strain sto1, stronger effect = lower value 1.04 | S. cerevisiae deletion strains, locus YMR129W, stronger effect = lower value 0.966 | S. cerevisiae deletion strains, locus YMR205C, strain PFK2, stronger effect = lower value 0.898 | S. cerevisiae deletion strains, locus YMR223W, strain ubp8, stronger effect = lower value 1.02 | S. cerevisiae deletion strains, locus YMR307W, strain GAS1, stronger effect = lower value 0.904 | S. cerevisiae deletion strains, locus YNL067W, strain RPL9B, stronger effect = lower value 0.972 | S. cerevisiae deletion strains, locus YNL153C, strain GIM3, stronger effect = lower value 1.02 | S. cerevisiae deletion strains, locus YNL183C, strain NPR1, stronger effect = lower value 0.88 | S. cerevisiae deletion strains, locus YNL209W, strain ssb2, stronger effect = lower value 0.929 | S. cerevisiae deletion strains, locus YNL233W, strain BNI4, stronger effect = lower value 0.992 | S. cerevisiae deletion strains, locus YNL250W, strain rad50, stronger effect = lower value 0.992 | S. cerevisiae deletion strains, locus YNL271C, strain bni1, stronger effect = lower value 1 | S. cerevisiae deletion strains, locus YNL298W, strain CLA4, stronger effect = lower value 0.913 | S. cerevisiae deletion strains, locus YNL307C, strain MCK1, stronger effect = lower value 0.995 | S. cerevisiae deletion strains, locus YNL322C, strain KRE1 (second series), stronger effect = lower value 0.961 | S. cerevisiae deletion strains, locus YNR049C, strain mso1, stronger effect = lower value 0.97 | S. cerevisiae deletion strains, locus YNR052C, strain pop2, stronger effect = lower value 1.01 | S. cerevisiae deletion strains, locus YOL006C, strain TOP1, stronger effect = lower value 0.979 | S. cerevisiae deletion strains, locus YOL012C, strain htz1 1.64 | S. cerevisiae deletion strains, locus YOL147C, strain pex11, stronger effect = lower value 0.997 | S. cerevisiae deletion strains, locus YOR001W, strain rrp6, stronger effect = lower value 0.892 | S. cerevisiae deletion strains, locus YOR061W, strain CKA2, stronger effect = lower value 0.993 | S. cerevisiae deletion strains, locus YOR069W, strain VPS5, stronger effect = lower value 1 | S. cerevisiae deletion strains, locus YOR080W, strain dia2, stronger effect = lower value 1.02 | S. cerevisiae deletion strains, locus YOR083W, strain WHI5, stronger effect = lower value 0.899 | S. cerevisiae deletion strains, locus YOR136W, strain idh2, stronger effect = lower value 0.998 | S. cerevisiae deletion strains, locus YOR144C, strain elg1, stronger effect = lower value 1 | S. cerevisiae deletion strains, locus YOR184W, strain ser1, stronger effect = lower value 0.958 | S. cerevisiae deletion strains, locus YOR231W, strain MKK1, stronger effect = lower value 0.946 | S. cerevisiae deletion strains, locus YOR265W, strain rbl2, stronger effect = lower value 0.945 | S. cerevisiae deletion strains, locus YOR290C, strain snf2, stronger effect = lower value 0.908 | S. cerevisiae deletion strains, locus YOR316C, strain cot1, stronger effect = lower value 0.993 | S. cerevisiae deletion strains, locus YPL055C, strain LGE1, stronger effect = lower value 0.947 | S. cerevisiae deletion strains, locus YPL106C, strain sse1, stronger effect = lower value 1.1 | S. cerevisiae deletion strains, locus YPL240C, strain hsp82, stronger effect = lower value 0.951 | S. cerevisiae deletion strains, locus YPL241C, strain CIN2, stronger effect = lower value 0.999 | S. cerevisiae deletion strains, locus YPL256C, strain CLN2, stronger effect = lower value 0.92 | S. cerevisiae deletion strains, locus YPR119W, strain clb2, stronger effect = lower value 0.997 | S. cerevisiae deletion strains, locus YPR141C, strain kar3, stronger effect = lower value 0.999 | S. cerevisiae deletion strains, locus YPR163C, strain tif3, stronger effect = lower value 1.01 | S. cerevisiae deletion strains, locus YPR167C, strain met16, stronger effect = lower value 0.99 | S. cerevisiae deletion strains, strain wtn01, stronger effect = lower value 0.96 | S. cerevisiae strains, strain wild type, stronger effect = lower value 0.998

Source: PubChem BioAssay AID1159580 (chemical genetic matrix, 2015)
